# Assay results: paper PMC7862700, “An all-to-all approach to the identification of sequence-specific readers for epigenetic DNA modifications on cytosine”
# What was measured:
# Assay in all cases: DAPPL (digital affinity profiling via proximity ligation, sequencing); 10 mM Tris-HCl pH 7.5, 50 mM NaCl, 1 mM DTT, 4% glycerol, room temperature, 30 min; GST-TFs on glutathione beads, 16-mer random dsDNA library, 0.1% formaldehyde crosslink after washing; high values mean tight binding
# FEV = target: T1, FEV (Homo sapiens, UniProt Q99581 1-238); details: protein: recombinant; tags: N-terminal GST; dsDNA, one strand shown
# T1 sequence: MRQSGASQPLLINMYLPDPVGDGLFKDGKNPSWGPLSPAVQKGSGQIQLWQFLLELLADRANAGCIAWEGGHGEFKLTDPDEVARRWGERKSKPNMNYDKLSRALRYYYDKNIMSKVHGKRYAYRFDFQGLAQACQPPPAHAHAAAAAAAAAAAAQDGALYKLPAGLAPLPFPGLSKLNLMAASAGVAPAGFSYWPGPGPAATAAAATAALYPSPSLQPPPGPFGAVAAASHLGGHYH
# How it was run: (§1)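 Pools were built from human transcription factors expressed in yeast as GST fusions, captured on glutathione beads and DNA-barcoded, along with a tag-only sample. Incubation with 200 nmole of a 16-mer random double-stranded DNA library lasted 30 min at room temperature in Tris/NaCl/DTT/glycerol buffer, and was followed by washing, 0.1% formaldehyde crosslinking, proximity ligation, PCR amplification and Illumina NextSeq500 sequencing. Binding signal is the quotient of each hexamer's read frequency for a factor and its frequency for the tag-only sample.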
# ETV5 = ETV5 (Homo sapiens, UniProt P41161 1-510); details: protein: recombinant; tags: N-terminal GST; dsDNA, one strand shown
# Sequence of ETV5 (P41161 whole entry): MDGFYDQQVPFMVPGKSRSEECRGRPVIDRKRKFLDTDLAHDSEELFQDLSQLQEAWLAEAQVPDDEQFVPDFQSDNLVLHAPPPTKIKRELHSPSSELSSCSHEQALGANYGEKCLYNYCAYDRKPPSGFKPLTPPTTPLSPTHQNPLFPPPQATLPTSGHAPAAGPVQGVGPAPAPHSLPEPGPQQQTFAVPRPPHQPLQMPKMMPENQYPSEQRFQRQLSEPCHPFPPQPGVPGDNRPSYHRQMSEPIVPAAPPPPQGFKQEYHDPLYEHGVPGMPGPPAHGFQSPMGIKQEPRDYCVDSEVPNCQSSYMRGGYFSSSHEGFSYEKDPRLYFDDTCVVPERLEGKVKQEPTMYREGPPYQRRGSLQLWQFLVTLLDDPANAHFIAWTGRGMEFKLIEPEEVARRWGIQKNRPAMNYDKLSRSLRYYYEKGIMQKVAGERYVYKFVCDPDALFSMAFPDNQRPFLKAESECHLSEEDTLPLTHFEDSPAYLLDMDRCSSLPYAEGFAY
# How it was run: as §1
# HSF1 = HSF1 (Homo sapiens, UniProt Q00613 1-529); details: protein: recombinant; tags: N-terminal GST; chain copies: 3; dsDNA, one strand shown
# Sequence of HSF1 (Q00613 whole entry): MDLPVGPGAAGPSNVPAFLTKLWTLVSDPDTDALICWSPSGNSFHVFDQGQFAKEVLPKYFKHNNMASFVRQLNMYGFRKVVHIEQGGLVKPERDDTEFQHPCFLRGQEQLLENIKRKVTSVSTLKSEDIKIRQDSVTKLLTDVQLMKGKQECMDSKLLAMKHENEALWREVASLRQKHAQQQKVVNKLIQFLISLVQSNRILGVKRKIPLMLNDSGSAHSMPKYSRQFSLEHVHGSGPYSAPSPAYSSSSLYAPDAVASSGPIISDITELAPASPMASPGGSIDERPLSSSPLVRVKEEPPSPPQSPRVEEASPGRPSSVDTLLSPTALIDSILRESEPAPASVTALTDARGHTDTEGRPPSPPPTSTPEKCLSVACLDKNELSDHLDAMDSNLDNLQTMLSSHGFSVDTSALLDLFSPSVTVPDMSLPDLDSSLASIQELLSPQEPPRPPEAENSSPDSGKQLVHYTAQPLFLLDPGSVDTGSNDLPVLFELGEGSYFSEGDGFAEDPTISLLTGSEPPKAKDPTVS
# How it was run: as §1
# SPIC = target: T2, SPIC (Homo sapiens, UniProt Q8N5J4 1-248); details: protein: recombinant; tags: N-terminal GST; dsDNA, one strand shown
# T2 sequence: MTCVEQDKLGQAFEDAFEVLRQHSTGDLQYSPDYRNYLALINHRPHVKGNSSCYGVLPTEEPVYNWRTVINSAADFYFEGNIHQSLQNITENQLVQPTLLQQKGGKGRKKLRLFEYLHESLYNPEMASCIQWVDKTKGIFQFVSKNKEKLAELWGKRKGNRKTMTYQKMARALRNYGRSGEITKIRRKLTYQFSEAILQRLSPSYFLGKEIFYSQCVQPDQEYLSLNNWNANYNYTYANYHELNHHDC
# How it was run: as §1
# ELF4 = ELF4 (Homo sapiens, UniProt Q99607 1-663); details: protein: recombinant; tags: N-terminal GST; dsDNA, one strand shown
# Sequence of ELF4 (Q99607 whole entry): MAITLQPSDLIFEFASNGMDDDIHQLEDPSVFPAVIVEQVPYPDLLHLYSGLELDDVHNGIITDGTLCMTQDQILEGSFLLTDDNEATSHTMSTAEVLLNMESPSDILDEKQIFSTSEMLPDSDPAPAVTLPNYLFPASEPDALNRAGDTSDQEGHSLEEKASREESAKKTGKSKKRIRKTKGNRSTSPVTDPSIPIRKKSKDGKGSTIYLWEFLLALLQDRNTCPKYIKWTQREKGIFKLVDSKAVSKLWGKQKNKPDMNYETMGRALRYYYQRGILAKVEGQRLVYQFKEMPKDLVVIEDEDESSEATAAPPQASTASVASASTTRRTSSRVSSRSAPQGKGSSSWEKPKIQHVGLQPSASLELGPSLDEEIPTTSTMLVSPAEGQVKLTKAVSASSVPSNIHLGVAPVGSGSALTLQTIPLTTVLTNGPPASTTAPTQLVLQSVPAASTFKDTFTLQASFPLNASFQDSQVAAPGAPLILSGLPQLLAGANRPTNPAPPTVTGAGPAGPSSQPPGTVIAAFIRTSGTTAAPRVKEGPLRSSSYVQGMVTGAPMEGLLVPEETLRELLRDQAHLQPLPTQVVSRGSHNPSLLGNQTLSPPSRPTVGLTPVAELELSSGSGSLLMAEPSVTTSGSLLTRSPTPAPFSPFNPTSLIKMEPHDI
# How it was run: as §1
# ELK4 = target: T3, ELK4 (Homo sapiens, UniProt P28324-2 1-405); details: protein: recombinant; tags: N-terminal GST; dsDNA, one strand shown
# T3 sequence: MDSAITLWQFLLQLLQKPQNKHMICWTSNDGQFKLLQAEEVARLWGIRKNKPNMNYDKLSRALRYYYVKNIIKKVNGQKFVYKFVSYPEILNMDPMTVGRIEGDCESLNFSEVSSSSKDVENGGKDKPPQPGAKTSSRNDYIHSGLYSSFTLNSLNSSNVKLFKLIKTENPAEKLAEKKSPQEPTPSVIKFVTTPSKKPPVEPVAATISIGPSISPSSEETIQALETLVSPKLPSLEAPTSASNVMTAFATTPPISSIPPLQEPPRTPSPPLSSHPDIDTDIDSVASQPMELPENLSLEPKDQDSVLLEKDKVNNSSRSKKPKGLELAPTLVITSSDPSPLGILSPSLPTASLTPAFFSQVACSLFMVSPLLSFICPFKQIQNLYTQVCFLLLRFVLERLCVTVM
# How it was run: as §1
# ETV2 = target: T4, ETV2 (Homo sapiens, UniProt O00321 1-342); details: protein: recombinant; tags: N-terminal GST; dsDNA, one strand shown
# T4 sequence: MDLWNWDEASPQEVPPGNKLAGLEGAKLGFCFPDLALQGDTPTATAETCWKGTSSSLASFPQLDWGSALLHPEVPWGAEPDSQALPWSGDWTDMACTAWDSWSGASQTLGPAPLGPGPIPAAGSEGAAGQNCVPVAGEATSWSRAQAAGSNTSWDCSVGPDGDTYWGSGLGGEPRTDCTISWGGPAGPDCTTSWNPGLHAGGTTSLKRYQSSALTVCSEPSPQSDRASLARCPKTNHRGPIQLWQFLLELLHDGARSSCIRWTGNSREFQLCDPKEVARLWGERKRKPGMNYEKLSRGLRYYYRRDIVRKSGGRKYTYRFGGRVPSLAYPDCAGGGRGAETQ
# How it was run: as §1
# ELF3 = target: T5, ELF3 (Homo sapiens, UniProt P78545 1-371); details: protein: recombinant; tags: N-terminal GST; dsDNA, one strand shown
# T5 sequence: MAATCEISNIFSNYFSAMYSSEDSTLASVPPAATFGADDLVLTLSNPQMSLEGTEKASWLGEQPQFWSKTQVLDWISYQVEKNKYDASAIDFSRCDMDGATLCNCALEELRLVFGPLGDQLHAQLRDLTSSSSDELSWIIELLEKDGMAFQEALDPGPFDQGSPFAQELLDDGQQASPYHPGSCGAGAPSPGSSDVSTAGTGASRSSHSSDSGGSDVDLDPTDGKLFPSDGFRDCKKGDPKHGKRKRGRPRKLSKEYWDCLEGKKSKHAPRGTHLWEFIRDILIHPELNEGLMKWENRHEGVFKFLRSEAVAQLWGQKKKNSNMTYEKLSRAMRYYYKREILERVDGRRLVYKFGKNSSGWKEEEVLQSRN
# How it was run: as §1
# CRX = CRX (Homo sapiens, UniProt O43186 1-299); details: protein: recombinant; tags: N-terminal GST; dsDNA, one strand shown
# Sequence of CRX (O43186 whole entry): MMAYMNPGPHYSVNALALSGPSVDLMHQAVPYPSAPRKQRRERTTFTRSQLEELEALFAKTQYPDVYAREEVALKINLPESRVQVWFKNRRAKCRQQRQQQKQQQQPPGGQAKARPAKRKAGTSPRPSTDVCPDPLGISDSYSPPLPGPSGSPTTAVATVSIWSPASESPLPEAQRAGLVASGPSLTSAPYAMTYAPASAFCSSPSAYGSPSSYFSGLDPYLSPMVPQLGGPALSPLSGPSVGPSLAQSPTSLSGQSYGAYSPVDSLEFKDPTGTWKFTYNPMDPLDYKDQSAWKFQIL
# How it was run: as §1
# ETV1 = ETV1 (Homo sapiens, UniProt P50549 1-477); details: protein: recombinant; tags: N-terminal GST; dsDNA, one strand shown
# Sequence of ETV1 (P50549 whole entry): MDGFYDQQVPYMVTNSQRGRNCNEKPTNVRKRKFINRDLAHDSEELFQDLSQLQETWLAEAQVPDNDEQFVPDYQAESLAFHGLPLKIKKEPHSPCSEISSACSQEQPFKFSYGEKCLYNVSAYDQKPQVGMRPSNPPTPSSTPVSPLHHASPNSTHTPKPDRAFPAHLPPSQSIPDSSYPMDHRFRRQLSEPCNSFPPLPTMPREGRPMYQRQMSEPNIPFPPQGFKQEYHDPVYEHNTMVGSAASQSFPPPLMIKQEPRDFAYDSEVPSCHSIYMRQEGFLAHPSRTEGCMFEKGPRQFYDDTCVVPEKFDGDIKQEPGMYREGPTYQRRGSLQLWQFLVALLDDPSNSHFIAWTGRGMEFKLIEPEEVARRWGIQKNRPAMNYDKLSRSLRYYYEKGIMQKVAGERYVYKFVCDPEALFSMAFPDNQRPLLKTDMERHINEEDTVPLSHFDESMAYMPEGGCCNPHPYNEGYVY
# How it was run: as §1
# ERF = target: T6, ERF (Homo sapiens, UniProt P50548 1-548); details: protein: recombinant; tags: N-terminal GST; dsDNA, one strand shown
# T6 sequence: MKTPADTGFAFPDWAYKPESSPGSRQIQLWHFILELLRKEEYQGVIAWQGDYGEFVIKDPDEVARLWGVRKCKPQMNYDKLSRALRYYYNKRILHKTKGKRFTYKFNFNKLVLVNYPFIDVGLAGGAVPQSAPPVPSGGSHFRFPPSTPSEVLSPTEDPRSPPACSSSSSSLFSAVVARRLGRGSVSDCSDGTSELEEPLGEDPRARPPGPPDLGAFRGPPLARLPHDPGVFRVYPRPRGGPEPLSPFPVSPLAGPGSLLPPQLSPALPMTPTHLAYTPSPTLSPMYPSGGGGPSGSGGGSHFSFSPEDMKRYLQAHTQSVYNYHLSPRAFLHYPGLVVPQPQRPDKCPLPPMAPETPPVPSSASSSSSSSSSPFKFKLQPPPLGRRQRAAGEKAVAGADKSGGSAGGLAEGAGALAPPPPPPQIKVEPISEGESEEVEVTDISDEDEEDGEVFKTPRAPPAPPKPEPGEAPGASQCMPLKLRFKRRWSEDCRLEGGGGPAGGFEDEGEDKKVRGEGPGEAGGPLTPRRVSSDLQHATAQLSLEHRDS
# How it was run: as §1
# ETV3L = target: T7, ETV3L (Homo sapiens, UniProt Q6ZN32 1-361); details: protein: recombinant; tags: N-terminal GST; dsDNA, one strand shown
# T7 sequence: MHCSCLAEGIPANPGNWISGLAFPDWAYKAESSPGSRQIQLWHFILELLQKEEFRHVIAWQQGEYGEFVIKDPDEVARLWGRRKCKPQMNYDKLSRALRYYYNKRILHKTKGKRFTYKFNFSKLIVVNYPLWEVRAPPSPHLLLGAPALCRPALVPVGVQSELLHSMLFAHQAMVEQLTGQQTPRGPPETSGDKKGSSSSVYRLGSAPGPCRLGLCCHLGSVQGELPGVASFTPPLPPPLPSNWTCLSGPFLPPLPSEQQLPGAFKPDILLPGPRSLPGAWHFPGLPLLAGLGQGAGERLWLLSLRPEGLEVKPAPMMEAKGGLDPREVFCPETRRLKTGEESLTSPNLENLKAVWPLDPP
# How it was run: as §1
# ETS2 = target: T8, ETS2 (Homo sapiens, UniProt P15036 1-469); details: protein: recombinant; tags: N-terminal GST; dsDNA, one strand shown
# T8 sequence: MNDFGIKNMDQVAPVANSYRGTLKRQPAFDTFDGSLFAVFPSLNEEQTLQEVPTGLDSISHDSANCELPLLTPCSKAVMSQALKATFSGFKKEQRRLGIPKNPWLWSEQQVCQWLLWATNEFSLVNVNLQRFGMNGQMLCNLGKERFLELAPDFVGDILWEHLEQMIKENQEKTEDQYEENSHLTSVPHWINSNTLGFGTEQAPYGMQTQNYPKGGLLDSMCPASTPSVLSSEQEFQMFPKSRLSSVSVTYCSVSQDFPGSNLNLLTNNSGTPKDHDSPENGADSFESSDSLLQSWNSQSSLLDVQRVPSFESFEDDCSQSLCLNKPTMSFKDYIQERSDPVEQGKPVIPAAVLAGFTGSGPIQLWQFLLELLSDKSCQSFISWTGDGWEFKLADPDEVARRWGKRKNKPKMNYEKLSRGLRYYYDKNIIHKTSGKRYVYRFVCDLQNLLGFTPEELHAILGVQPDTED
# How it was run: as §1
# SPDEF = target: T9, SPDEF (Homo sapiens, UniProt O95238 1-335); details: protein: recombinant; tags: N-terminal GST; dsDNA, one strand shown
# T9 sequence: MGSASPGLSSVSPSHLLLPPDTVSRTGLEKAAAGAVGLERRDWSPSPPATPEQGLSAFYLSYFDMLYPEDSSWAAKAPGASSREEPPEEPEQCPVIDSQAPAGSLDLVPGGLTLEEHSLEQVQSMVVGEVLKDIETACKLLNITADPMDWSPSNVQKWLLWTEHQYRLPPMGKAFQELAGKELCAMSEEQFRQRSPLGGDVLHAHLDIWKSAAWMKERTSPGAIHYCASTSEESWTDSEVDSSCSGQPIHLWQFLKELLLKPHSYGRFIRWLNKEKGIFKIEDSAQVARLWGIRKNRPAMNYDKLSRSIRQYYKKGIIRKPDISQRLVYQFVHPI
# How it was run: as §1
# ETV7 = target: T10, ETV7 (Homo sapiens, UniProt Q9Y603 1-341); details: protein: recombinant; tags: N-terminal GST; dsDNA, one strand shown
# T10 sequence: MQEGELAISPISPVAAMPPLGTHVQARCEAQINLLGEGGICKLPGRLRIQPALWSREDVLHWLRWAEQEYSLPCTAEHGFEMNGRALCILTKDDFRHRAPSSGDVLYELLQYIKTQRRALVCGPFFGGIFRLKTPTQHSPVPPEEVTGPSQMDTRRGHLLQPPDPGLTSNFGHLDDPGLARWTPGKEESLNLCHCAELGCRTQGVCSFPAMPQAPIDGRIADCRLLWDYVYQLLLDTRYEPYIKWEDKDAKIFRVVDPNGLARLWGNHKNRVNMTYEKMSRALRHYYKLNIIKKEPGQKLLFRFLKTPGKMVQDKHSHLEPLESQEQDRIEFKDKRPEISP
# How it was run: as §1
# ELF5 = target: T11, ELF5 (Homo sapiens, UniProt Q9UKW6-2 1-255); details: protein: recombinant; tags: N-terminal GST; dsDNA, one strand shown
# T11 sequence: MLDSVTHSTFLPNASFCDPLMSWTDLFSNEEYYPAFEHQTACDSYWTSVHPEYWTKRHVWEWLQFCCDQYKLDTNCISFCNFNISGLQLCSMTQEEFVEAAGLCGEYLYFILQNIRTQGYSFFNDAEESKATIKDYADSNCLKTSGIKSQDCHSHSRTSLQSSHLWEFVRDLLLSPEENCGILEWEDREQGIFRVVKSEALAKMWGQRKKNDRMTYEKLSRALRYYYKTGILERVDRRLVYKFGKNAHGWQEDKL
# How it was run: as §1
# ETV3 = target: T12, ETV3 (Homo sapiens, UniProt P41162-2 1-143); details: protein: recombinant; tags: N-terminal GST; dsDNA, one strand shown
# T12 sequence: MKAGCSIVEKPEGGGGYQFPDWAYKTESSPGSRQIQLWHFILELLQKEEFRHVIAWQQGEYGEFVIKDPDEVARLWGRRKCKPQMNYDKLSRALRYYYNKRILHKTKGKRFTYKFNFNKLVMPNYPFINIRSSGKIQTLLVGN
# How it was run: as §1
# ETV6 = ETV6 (Homo sapiens, UniProt P41212 1-452); details: protein: recombinant; tags: N-terminal GST; dsDNA, one strand shown
# Sequence of ETV6 (P41212 whole entry): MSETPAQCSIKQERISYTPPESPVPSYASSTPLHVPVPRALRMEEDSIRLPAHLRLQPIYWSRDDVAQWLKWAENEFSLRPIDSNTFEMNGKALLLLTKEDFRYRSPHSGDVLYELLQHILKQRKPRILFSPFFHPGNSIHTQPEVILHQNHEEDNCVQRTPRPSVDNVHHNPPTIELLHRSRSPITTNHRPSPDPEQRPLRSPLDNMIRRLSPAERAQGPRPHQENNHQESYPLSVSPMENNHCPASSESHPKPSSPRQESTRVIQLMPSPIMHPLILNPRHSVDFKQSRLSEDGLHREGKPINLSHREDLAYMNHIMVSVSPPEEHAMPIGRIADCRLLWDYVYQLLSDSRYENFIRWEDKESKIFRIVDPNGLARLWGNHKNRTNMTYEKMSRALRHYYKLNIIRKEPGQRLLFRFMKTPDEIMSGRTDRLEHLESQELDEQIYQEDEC
# How it was run: as §1
sequence,measurement,setting,value
ACTTAT,binding signal,FEV,"1.34 fold enrichment (6-mer frequency, TF over GST control)"
same,binding signal,ETV5,"1.32 fold enrichment (6-mer frequency, TF over GST control)"
same,binding signal,HSF1,"1.73 fold enrichment (6-mer frequency, TF over GST control)"
same,binding signal,SPIC,"1.5 fold enrichment (6-mer frequency, TF over GST control)"
same,binding signal,ELF4,"1.35 fold enrichment (6-mer frequency, TF over GST control)"
same,binding signal,ELK4,"1.53 fold enrichment (6-mer frequency, TF over GST control)"
same,binding signal,ETV2,"1.35 fold enrichment (6-mer frequency, TF over GST control)"
same,binding signal,ELF3,"1.27 fold enrichment (6-mer frequency, TF over GST control)"
same,binding signal,CRX,"2.2 fold enrichment (6-mer frequency, TF over GST control)"
same,binding signal,ETV1,"1.42 fold enrichment (6-mer frequency, TF over GST control)"
same,binding signal,ERF,"1.39 fold enrichment (6-mer frequency, TF over GST control)"
same,binding signal,ETV3L,"1.34 fold enrichment (6-mer frequency, TF over GST control)"
same,binding signal,ETS2,"1.36 fold enrichment (6-mer frequency, TF over GST control)"
same,binding signal,SPDEF,"1.4 fold enrichment (6-mer frequency, TF over GST control)"
same,binding signal,ETV7,"1.21 fold enrichment (6-mer frequency, TF over GST control)"
same,binding signal,ELF5,"1.38 fold enrichment (6-mer frequency, TF over GST control)"
same,binding signal,ETV3,"1.35 fold enrichment (6-mer frequency, TF over GST control)"
same,binding signal,ETV6,"1.27 fold enrichment (6-mer frequency, TF over GST control)"
